Activity calls are given as the source filed them. Unless noted, no stated cut-off is given here; in the data, active means inhibition above about 33%; inactive means the rest.
Biological target: Steroidogenic factor 1 (Homo sapiens) (UniProt Q13285)
Assay: SF1 (NR5A1) inverse agonists, counter-screen for LRH-1 inverse agonist project, cell-based, luminescence, high throughput (AID 651614; in the data active means inhibition above about 44%;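 further: cells cotransfected with StAR promoter reporter and SF1 expression vector; 0% = vehicle on cells with receptor and 100% = vehicle on cells lacking receptor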)
Conditions: cell-based SF1 luciferase reporter, at 3.6 µM, active compounds read high

Steroidogenic factor 1 (Homo sapiens), sequence (Q13285 whole entry, looked up): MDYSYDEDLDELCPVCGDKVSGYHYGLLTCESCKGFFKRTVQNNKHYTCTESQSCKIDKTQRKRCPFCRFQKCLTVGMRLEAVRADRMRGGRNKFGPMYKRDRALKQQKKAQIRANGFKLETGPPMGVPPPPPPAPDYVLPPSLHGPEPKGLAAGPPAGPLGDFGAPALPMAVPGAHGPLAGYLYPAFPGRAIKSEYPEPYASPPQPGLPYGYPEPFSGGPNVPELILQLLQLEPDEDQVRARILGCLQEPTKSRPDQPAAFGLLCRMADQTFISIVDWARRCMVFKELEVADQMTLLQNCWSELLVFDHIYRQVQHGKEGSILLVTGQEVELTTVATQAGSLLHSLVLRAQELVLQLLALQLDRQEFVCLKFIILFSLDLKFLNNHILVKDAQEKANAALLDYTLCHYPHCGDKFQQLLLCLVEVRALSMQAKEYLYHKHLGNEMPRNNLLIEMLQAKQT

Compound	inhibition
CC(=O)Nc1ccc(NC(=O)CSc2nnc(-c3cc4ccccc4o3)n2C)cc1	43.9% (active)
Cc1ccc(SCC(=O)Nc2ccc(N3CCOCC3)cc2)c(C)c1	56.5% (active)
NC(=S)NNc1cc(Cl)cc(Cl)c1	40.4% (inactive)
CC(=O)c1cccc(NC(=O)c2ccc([N+](=O)[O-])o2)c1	61.9% (active)
O=C(Nc1cccc2ccccc12)c1ccc([N+](=O)[O-])o1	70.8% (active)
CC(=O)Nc1cc(-c2cccc(NS(C)(=O)=O)c2)cn2c(-c3ccccc3)cnc12	34.3% (inactive)
NC(=O)c1oc2ccccc2c1NC(=O)c1ccc([N+](=O)[O-])o1	69.1% (active)
CC(CCc1ccccc1)NC(=O)COc1ccc(S(=O)(=O)N2CCOCC2)cc1[N+](=O)[O-] (stereo not given)	31.7% (inactive)
CC(C)=NOc1cc(NC(=O)CCl)cc([N+](=O)[O-])c1	56.4% (active)
CCCOc1ccc(NC(=O)CC2C(=O)N(C)C(=S)N2Cc2ccc3c(c2)OCO3)cc1 (stereo not given)	53.2% (active)
CCOC(=O)c1ccc(NC(=O)CSc2nnc(COc3ccccc3OC)n2C)cc1	35.7% (inactive)
O=C(COc1ccc(S(=O)(=O)N2CCCC2)cc1Cl)Nc1ccc2c(c1)OCO2	37% (inactive)
O=C(N/N=C/c1cc2c3c(c1O)CCCN3CCC2)c1ccccc1O	87.2% (active)
COc1cc([N+](=O)[O-])ccc1NC(=O)C[n+]1ccccc1	55.6% (active)
O=C(c1ccco1)N1CCCC(N2CCN(c3cccc(C(F)(F)F)c3)CC2)C1 (stereo not given)	47.7% (active)
CC(=O)c1ccc(NC(=O)CSC2=NS(=O)(=O)c3cc(Cl)ccc3N2)cc1	44.5% (active)
CCOc1ccc(NC(=O)COC(=O)CC2CCCCC2)cc1	44.8% (active)
CCOc1ccc(NC(=O)COC(=O)COc2cccc3c2OC(C)(C)C3)cc1	60.5% (active)
O=S(=O)(c1ccc(-c2csc(Nc3ccc(F)cc3)n2)cc1)N1CCCC1	56.4% (active)
O=C(NCCN1C(=O)S/C(=C\c2ccc(OC(F)F)cc2)C1=O)c1cnccn1	33.1% (inactive)

Compound	inhibition
CC(=O)COc1ccc2c(-c3cccc([N+](=O)[O-])c3)cc(=O)oc2c1	51.8% (active)
O=C(CSc1ncn[nH]1)Nc1ccc(Cl)c(Cl)c1	39% (inactive)
O=C(c1ccc(Oc2ccc([N+](=O)[O-])cc2Cl)cc1)N1CCCC1	58.9% (active)
Cc1ccc(C)c(NC(=O)CSc2nnc(-c3n[nH]c4ccccc34)o2)c1	50.4% (active)
C=CCn1c(CCNC(=O)c2cccs2)nnc1SCC(=O)Nc1cccc(Cl)c1C	53.4% (active)
O=C(CCl)N1CCN(C(=O)C2COc3ccccc3O2)CC1 (stereo not given)	57.3% (active)
O=C(CCl)NCCN1C(=O)S/C(=C\c2cccnc2)C1=O	57.4% (active)
CCOc1ccc(CCNC(=O)COC(=O)c2cc(=O)[nH]c3ccccc23)cc1OCC	53.2% (active)
CC(C)C(=O)N1CCN(c2ccc(NC(=O)c3ccc([N+](=O)[O-])o3)cc2)CC1	60.5% (active)
COc1ccccc1NC(=O)c1ccc(NC(=O)COC(=O)C(C)C)cc1	55.7% (active)
COc1cc(NC(=O)c2ccc([N+](=O)[O-])o2)ccc1NC(=O)c1ccco1	67% (active)
CN1CCN(/N=C/c2nc(-c3cccc([N+](=O)[O-])c3)n3ccccc23)CC1	42.2% (inactive)
c1cnn(-c2nc(N3CCOCC3)nc(N3CCOCC3)n2)c1	48.2% (active)
CCn1c(SCC(=O)Nc2ccc(N3CCOCC3)cc2)nnc1-c1ccco1	47.3% (active)
Cc1cc(OCC(=O)NC2CC2)c2c(C)cc(=O)oc2c1	58.2% (active)
COc1ccc(CCNC(=O)COC(=O)C2CC2C)cc1 (stereo not given)	48.6% (active)
COc1ccc(NC(=O)CN2C(=O)C(C)SC(C)C2=O)c(OC)c1 (stereo not given)	49% (active)
CCOC(=O)CC1CCCCN1C(=O)c1cc(COc2cccc3cnccc23)on1 (stereo not given)	62.1% (active)
CC(=O)Nc1ccc(NC(=O)CSc2nnnn2C2CCCCC2)cc1	44.5% (active)
Cn1c2c(c(=O)n(C)c1=O)C(C(F)(F)F)(C(F)(F)F)N=C(CCC1CCCCC1)N2	49.6% (active)

Test system: not listed separately
Assay: VP16 transactivation reporter inhibitors, counter-screen for LRH-1 inverse agonist project, cell-based, luminescence, high throughput (AID 651615)
Conditions: Gal4-VP16 luciferase reporter cells, at 3.6 µM, active compounds read high

Compound	inhibition
CC(=O)Nc1ccc(NC(=O)CSc2nnc(-c3cc4ccccc4o3)n2C)cc1	-5.84% (inactive)
Cc1ccc(SCC(=O)Nc2ccc(N3CCOCC3)cc2)c(C)c1	-1.3% (inactive)
NC(=S)NNc1cc(Cl)cc(Cl)c1	11.7% (inactive)
CC(=O)c1cccc(NC(=O)c2ccc([N+](=O)[O-])o2)c1	-5.65% (inactive)
O=C(Nc1cccc2ccccc12)c1ccc([N+](=O)[O-])o1	-3.59% (inactive)
CC(=O)Nc1cc(-c2cccc(NS(C)(=O)=O)c2)cn2c(-c3ccccc3)cnc12	-8.63% (inactive)
NC(=O)c1oc2ccccc2c1NC(=O)c1ccc([N+](=O)[O-])o1	-9.15% (inactive)
CC(CCc1ccccc1)NC(=O)COc1ccc(S(=O)(=O)N2CCOCC2)cc1[N+](=O)[O-] (stereo not given)	24.5% (inactive)
CC(C)=NOc1cc(NC(=O)CCl)cc([N+](=O)[O-])c1	13% (inactive)
CCCOc1ccc(NC(=O)CC2C(=O)N(C)C(=S)N2Cc2ccc3c(c2)OCO3)cc1 (stereo not given)	5.2% (inactive)
CCOC(=O)c1ccc(NC(=O)CSc2nnc(COc3ccccc3OC)n2C)cc1	-6.59% (inactive)
O=C(COc1ccc(S(=O)(=O)N2CCCC2)cc1Cl)Nc1ccc2c(c1)OCO2	-9.34% (inactive)
O=C(N/N=C/c1cc2c3c(c1O)CCCN3CCC2)c1ccccc1O	70.4% (active)
COc1cc([N+](=O)[O-])ccc1NC(=O)C[n+]1ccccc1	3.98% (inactive)
O=C(c1ccco1)N1CCCC(N2CCN(c3cccc(C(F)(F)F)c3)CC2)C1 (stereo not given)	11.1% (inactive)
CC(=O)c1ccc(NC(=O)CSC2=NS(=O)(=O)c3cc(Cl)ccc3N2)cc1	-9.28% (inactive)
CCOc1ccc(NC(=O)COC(=O)CC2CCCCC2)cc1	-6.37% (inactive)
CCOc1ccc(NC(=O)COC(=O)COc2cccc3c2OC(C)(C)C3)cc1	-1.47% (inactive)
O=S(=O)(c1ccc(-c2csc(Nc3ccc(F)cc3)n2)cc1)N1CCCC1	35.4% (active)
O=C(NCCN1C(=O)S/C(=C\c2ccc(OC(F)F)cc2)C1=O)c1cnccn1	14.9% (inactive)

Compound	inhibition
CC(=O)COc1ccc2c(-c3cccc([N+](=O)[O-])c3)cc(=O)oc2c1	0.45% (inactive)
O=C(CSc1ncn[nH]1)Nc1ccc(Cl)c(Cl)c1	20.6% (inactive)
O=C(c1ccc(Oc2ccc([N+](=O)[O-])cc2Cl)cc1)N1CCCC1	4.32% (inactive)
Cc1ccc(C)c(NC(=O)CSc2nnc(-c3n[nH]c4ccccc34)o2)c1	5.08% (inactive)
C=CCn1c(CCNC(=O)c2cccs2)nnc1SCC(=O)Nc1cccc(Cl)c1C	2.77% (inactive)
O=C(CCl)N1CCN(C(=O)C2COc3ccccc3O2)CC1 (stereo not given)	-13.5% (inactive)
O=C(CCl)NCCN1C(=O)S/C(=C\c2cccnc2)C1=O	-3.37% (inactive)
CCOc1ccc(CCNC(=O)COC(=O)c2cc(=O)[nH]c3ccccc23)cc1OCC	-8.43% (inactive)
CC(C)C(=O)N1CCN(c2ccc(NC(=O)c3ccc([N+](=O)[O-])o3)cc2)CC1	-4.74% (inactive)
COc1ccccc1NC(=O)c1ccc(NC(=O)COC(=O)C(C)C)cc1	-39.4% (inactive)
COc1cc(NC(=O)c2ccc([N+](=O)[O-])o2)ccc1NC(=O)c1ccco1	-17.9% (inactive)
CN1CCN(/N=C/c2nc(-c3cccc([N+](=O)[O-])c3)n3ccccc23)CC1	3.29% (inactive)
c1cnn(-c2nc(N3CCOCC3)nc(N3CCOCC3)n2)c1	20.2% (inactive)
CCn1c(SCC(=O)Nc2ccc(N3CCOCC3)cc2)nnc1-c1ccco1	10.2% (inactive)
Cc1cc(OCC(=O)NC2CC2)c2c(C)cc(=O)oc2c1	-8.04% (inactive)
COc1ccc(CCNC(=O)COC(=O)C2CC2C)cc1 (stereo not given)	2.63% (inactive)
COc1ccc(NC(=O)CN2C(=O)C(C)SC(C)C2=O)c(OC)c1 (stereo not given)	11.3% (inactive)
CCOC(=O)CC1CCCCN1C(=O)c1cc(COc2cccc3cnccc23)on1 (stereo not given)	61.4% (active)
CC(=O)Nc1ccc(NC(=O)CSc2nnnn2C2CCCCC2)cc1	-1.05% (inactive)
Cn1c2c(c(=O)n(C)c1=O)C(C(F)(F)F)(C(F)(F)F)N=C(CCC1CCCCC1)N2	41.1% (active)
